Results from PubChem BioAssay AID1434 (Sanford-Burnham Center for Chemical Genomics, 2008).
In all, about 220,000 compounds went through this assay and about 1,600 (0.73%) were called active.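 The calls were made as follows: active = mean inhibition across duplicate retests at 20 µM reaching about 50% (limit read from the data); inactive = the rest, inconclusive results apart.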 What follows is part of a selection rich in actives, with near analogues and random picks from the rest.

Molecular target: Runt-related transcription factor 1 (Homo sapiens) + Core-binding factor subunit beta (Homo sapiens) (UniProt Q01196+Q13951)
Sequence (Q01196 whole entry, looked up, the tested form may be a part): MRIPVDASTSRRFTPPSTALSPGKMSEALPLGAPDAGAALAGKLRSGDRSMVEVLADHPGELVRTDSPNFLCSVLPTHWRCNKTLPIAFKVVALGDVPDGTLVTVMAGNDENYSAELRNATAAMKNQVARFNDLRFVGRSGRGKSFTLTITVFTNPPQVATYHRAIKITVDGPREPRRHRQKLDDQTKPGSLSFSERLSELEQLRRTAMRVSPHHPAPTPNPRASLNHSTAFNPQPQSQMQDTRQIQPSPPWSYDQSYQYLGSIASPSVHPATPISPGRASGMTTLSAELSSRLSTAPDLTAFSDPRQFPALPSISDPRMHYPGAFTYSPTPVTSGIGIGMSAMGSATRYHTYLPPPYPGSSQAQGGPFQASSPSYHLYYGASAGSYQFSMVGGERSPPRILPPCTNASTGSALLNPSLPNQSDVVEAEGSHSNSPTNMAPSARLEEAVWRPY
Sequence (Q13951 whole entry, looked up, the tested form may be a part): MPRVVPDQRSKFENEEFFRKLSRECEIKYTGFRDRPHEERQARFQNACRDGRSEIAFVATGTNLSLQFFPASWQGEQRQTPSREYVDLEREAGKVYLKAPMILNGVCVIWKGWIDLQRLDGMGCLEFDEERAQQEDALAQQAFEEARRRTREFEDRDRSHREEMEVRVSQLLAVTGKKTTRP
Test: disruptors of Runt domain/CBFb-SMMHC interaction – biochemical, FRET, Cerulean-Runt, Venus-CBFb-SMMHC, uHTS, primary screen (AID 1434);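 also: 0% = DMSO wells and 100% = wells with excess untagged CBFb-SMMHC; inhibitors lower the FRET ratio by blocking Runt binding to CBFb-SMMHC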
Details: Cerulean-Runt/Venus-CBFb-SMMHC FRET ratio 530/480, 1 h, at 20 µM, stronger effect = higher value

Row | SMILES | inhibition | inhibition (retest duplicate average) [%]
1 | CCN1CCc2nc(NC(=O)c3cc(F)c(F)cc3Cl)sc2C1 | 52.5% (active) | 76.5
2 | COC(=O)/C=C\C(=O)Nc1cccc([N+](=O)[O-])c1 | 56% (active) | 62.5
3 | Cc1cc(C)n(C(=O)CCNC(=O)c2ccccc2Cl)n1 | 8.8% (inactive) | 
4 | CC(=O)Nc1ccc(Sc2ccccc2C(=O)N2CCCC2)cn1 | -3.9% (inactive) | 
5 | CCOC(=O)N1CC=C2C(C#N)=C(N)C(C#N)(C#N)[C@H](c3cccs3)[C@H]2C1 | -18.3% (inactive) | 
6 | COc1cccc(/C=C/c2ccc3ccccc3n2)c1OC(C)=O | -3.2% (inactive) | 
7 | Cc1ccc(S(=O)(=O)NCCc2nnc3ccc(SCc4cccnc4)nn23)cc1 | -6.7% (inactive) | 
8 | O=c1cc(CN2CCN(S(=O)(=O)/C=C/c3ccccc3)CC2)c2ccc(O)cc2o1 | 130% (active) | 146
9 | CN(C)C(=O)c1nc2ccc(Cl)cn2c1CN1CCN(c2ncccn2)CC1 | 0.6% (inactive) | 
10 | COc1ccc2c(CN3CCN(S(=O)(=O)c4cccs4)CC3)cc(=O)oc2c1 | 12.6% (inactive) | 
11 | CCOC(=O)C1=C(N)N(c2ccc(C)cc2)C2=C(C(=O)CCC2)C1c1cccs1 (configuration not stated) | -7.1% (inactive) | 
12 | Cc1ccc2nc(COc3ccc(N(C)S(=O)(=O)c4ccccc4)cc3)cc(=O)n2c1 | 7.6% (inactive) | 
13 | C=CCSc1nc(N)cc(=O)[nH]1 | 0.7% (inactive) | 
14 | O=C(COC(=O)/C=C/c1ccc2c(c1)OCO2)NC1CCS(=O)(=O)C1 (configuration not stated) | 0.9% (inactive) | 
15 | CC(C)n1c(-c2ccncc2)n[nH]c1=S | -1.2% (inactive) | 
16 | CN1CCN(Cc2c(O)ccc3c2oc(=O)c2ccccc23)CC1 | -13.8% (inactive) | 
17 | COc1ccc(NC(=O)C(Br)C(C)C)cc1 (configuration not stated) | 2.9% (inactive) | 
18 | O=C(Oc1cccnc1)c1cc2ccccc2oc1=O | -10.2% (inactive) | 
19 | CC(C)Cn1c(CCC(=O)O)ccc1-c1cccs1 | 179% (active) | 134
20 | CC(=O)c1sc(NC(=O)CCCOc2ccccc2C)nc1C | 0% (inactive) | 
21 | CC(C)n1c(-c2cccs2)nc2ccccc21 | 1.6% (inactive) | 
22 | CCCn1c(=O)c2c(C(F)(F)F)cc(-c3cccs3)nc2n(CCC)c1=O | 1.9% (inactive) | 
23 | Cc1cccc(NC(=S)NCc2ccc3[nH]c4c(c3c2)CCCC4)c1 | -0.9% (inactive) | 
